In all, about 68,000 sequences were measured (“fluorescence intensity (a.u.)”: median about 9,100, highest 2% from about 16,000 on). This excerpt belongs to a sample that is enriched for the highest values.

The text below walks through data of paper PMC7819943, “Rice protein-binding microarrays: a tool to detect cis-acting elements near promoter regions in rice”.

Chain of OsWRKY34 (Q0JBA9 entry or part of it): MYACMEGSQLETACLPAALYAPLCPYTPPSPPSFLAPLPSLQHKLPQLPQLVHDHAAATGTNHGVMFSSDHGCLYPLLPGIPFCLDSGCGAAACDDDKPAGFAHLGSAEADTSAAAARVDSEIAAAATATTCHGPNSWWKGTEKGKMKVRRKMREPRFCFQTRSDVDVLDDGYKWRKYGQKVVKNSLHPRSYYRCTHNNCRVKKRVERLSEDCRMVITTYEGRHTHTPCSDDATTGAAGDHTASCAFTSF

This experiment addresses OsWRKY34 (Oryza sativa, UniProt Q0JBA9 1-250). The experiment can be described thus: protein-binding microarray (RPBM); PBS, 2% BSA, 51.3 ng/ul salmon testes DNA, 50 uM zinc acetate, 200 nM TF, 25 C, 1 h; high values mean tight binding. The conditions noted are these: protein: recombinant; tags: N-terminal polyhistidine and DsRed monomer fusion (pET32a); label: CyDye5-dUTP incorporated in the synthesized complementary strand; 3' TTTTT single-stranded linker to array surface; dsDNA, one strand shown. The gist of the method: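 A custom Agilent array was converted to double-stranded form by primer extension with Cy5-dUTP and blocked with 2% BSA. Protein at 200 nM in PBS with 2% BSA, salmon testes DNA and 50 µM zinc acetate was applied for 1 h at 25 °C, followed by washing. The proteins were polyhistidine–DsRed N-terminal fusions of transcription factors, expressed in E. coli BL21-CodonPlus and Ni–NTA-purified. The binding signal is per-feature fluorescence intensity (arbitrary units) from an Axon 4000B scanner.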
Consider “CTTCGTCTCCGCTCCTCTCCGCCGCCTCGTCTCGTCGCCTCGGAGTCACCTAGTGCAG”, for which the binding signal is 8430 fluorescence intensity (a.u.). In the case of “TTTCTTCCATACTGAAATGTGTATCTTAGCTACTGAAGCTCGGAGTCACCTAGTGCAG” it was 8440 fluorescence intensity (a.u.); in that of “CGACGGGCGGGTGTGGGGATTCGCGGCCTTGAGGGTTCGTCGGAGTCACCTAGTGCAG”, 9660 fluorescence intensity (a.u.). Regarding “AATTTGTGTGTAATTTTTTAGGATTTGTGATGTATTTGATCGGAGTCACCTAGTGCAG”, the binding signal was 9210 fluorescence intensity (a.u.).

Take “TATGCATACTTTTTTATCACTGTAGTTACTAGCTAAGATCCGGAGTCACCTAGTGCAG”: the binding signal is 9000 fluorescence intensity (a.u.). In the case of “AATTTTCTTAAAATTTGAGGTTTAGTTTGACTTTCTTTTTCGGAGTCACCTAGTGCAG” it was 9400 fluorescence intensity (a.u.); in that of “AATGTTATTACTATGCCTGGAACGTCACTTATGTATGTCTCGGAGTCACCTAGTGCAG”, 10500 fluorescence intensity (a.u.). With “GGCCACGCCCGCCTCCGCGATCGTCCTCGCCGGCGACTGCCGGAGTCACCTAGTGCAG”, the binding signal is 8410 fluorescence intensity (a.u.). On to “TTTATTATTAGTCTAAGTTTAATACTTCTTATTAGTGTCACGGAGTCACCTAGTGCAG”, for which the binding signal is 8180 fluorescence intensity (a.u.). As to “CTCGCTTCTTCTTCCTTCTTTCCGTCCTCGCCGCCCCGCGCGGAGTCACCTAGTGCAG”, the binding signal was 8470 fluorescence intensity (a.u.). Consider “TTCTTATTCTGTCGGTTGTGTGGTGGCAGGGCAGTTAATTCGGAGTCACCTAGTGCAG”, for which the binding signal is 8630 fluorescence intensity (a.u.). For “TTTTTGACTTTGACTTTTAATAGTAAAAAAATCAATTATGCGGAGTCACCTAGTGCAG” the value was 9900 fluorescence intensity (a.u.); for “ACCGGCCCAGAACAGTTGGGCAGCCCACGAAGTCACCAACCGGAGTCACCTAGTGCAG”, 8540 fluorescence intensity (a.u.); for “AGTACTCCCTCCGTTTCTAAATATTTGACACCGTTGACTTCGGAGTCACCTAGTGCAG”, 12700 fluorescence intensity (a.u.). Take “CAGGACTGCGTGCTCCTTCTCGTTGTTCCTTACTCACCTTCGGAGTCACCTAGTGCAG”: the binding signal was 9560 fluorescence intensity (a.u.). Consider “ACCACTCACCTCATGATTTTCGTTGTATTCGTTCCAGTCCCGGAGTCACCTAGTGCAG”, for which the binding signal was 20000 fluorescence intensity (a.u.). “CTTTGCTCACTCTTTCTTTTCTCTTCAGGTCTCCATTCTTCGGAGTCACCTAGTGCAG”: the binding signal was 12200 fluorescence intensity (a.u.). On to “AGGGAGGGAGGGAGGAGGAAGGAGGACTGACATGTGGGCCCGGAGTCACCTAGTGCAG”, for which the binding signal is 9250 fluorescence intensity (a.u.).

As for “ATTCGTTTCGTATTTATGCCCGATATTATCCGTGCTTCTACGGAGTCACCTAGTGCAG”, the binding signal was 9200 fluorescence intensity (a.u.).

As to “GTACTGGCTTGGCTGGGTCGGGCTCGGGCTGGGCCATGAACGGAGTCACCTAGTGCAG”, the binding signal is 8340 fluorescence intensity (a.u.). “GCACCCACAGTTCCATGAGACACATAGAAGTTTTACACAACGGAGTCACCTAGTGCAG”: the binding signal is 10600 fluorescence intensity (a.u.). For “CCTCACCGATGGATTTTTTAGCCCGATCCTACCCCTCCTACGGAGTCACCTAGTGCAG”, the binding signal is 10500 fluorescence intensity (a.u.). With “CTCTGAATGGCCTTGTCACCCTTTTTATTCATTCATGCTCCGGAGTCACCTAGTGCAG”, the binding signal is 9200 fluorescence intensity (a.u.). Turning to “CTGTTTAGATCTCCTAGCAACATTTTACACTCTCTTGCATCGGAGTCACCTAGTGCAG”, the binding signal is 8740 fluorescence intensity (a.u.).

As to “GTCCTATCGCGTAGCCCACACTCCACCCTATCGCGCCTTCCGGAGTCACCTAGTGCAG”, the binding signal was 11500 fluorescence intensity (a.u.). On to “ATAATATATAATCAAACAAAAAAATGGACTATAATCTCTCCGGAGTCACCTAGTGCAG”, for which the binding signal was 64400 fluorescence intensity (a.u.). Consider “CTAAATGTTTGACACCGTTGACTTTTTTAAATATGTTTGACGGAGTCACCTAGTGCAG”, for which the binding signal is 23300 fluorescence intensity (a.u.). “CGGTAGTGCGTTAGGTCTTCTCCAAGTCTCTTGGCTTTTACGGAGTCACCTAGTGCAG”: the binding signal was 11100 fluorescence intensity (a.u.).

With “TCTCCCTCAGTTACTGCCTTGCTCCCCAACCCCAGGAGCACGGAGTCACCTAGTGCAG”, the binding signal was 9230 fluorescence intensity (a.u.). For the sequence “AGTGTTAGTTGACTGTTAGTCAAAGGTTAGTTTTTTTCGTCGGAGTCACCTAGTGCAG”, the binding signal is 9180 fluorescence intensity (a.u.). “TTTCCGTACTAAATTTTGTTCATTCGTTTTATTTATTTTTCGGAGTCACCTAGTGCAG”: the binding signal is 17100 fluorescence intensity (a.u.). In the case of “ATGCTCGATCACATGCTTAATTCTTAGCTTTGTCCTAGTTCGGAGTCACCTAGTGCAG” it was 8230 fluorescence intensity (a.u.); in that of “TTCTCTCCCTCCCGGCCGCCGCCCCGCCCCGCCCATCTTGCGGAGTCACCTAGTGCAG”, 9110 fluorescence intensity (a.u.). Take “CAGGAGGGGTGGGTTGTTGTTCGGTGGTGTGGACCCGTGCCGGAGTCACCTAGTGCAG”: the binding signal was 17700 fluorescence intensity (a.u.). “GCGGGCTGTTTTTTTCTTGCGGTTTGGTTTGGGATTTCTGCGGAGTCACCTAGTGCAG”: the binding signal was 17400 fluorescence intensity (a.u.). With “ATCTTTGACGTCGTTGACTTTTAAAAAAATGTTTGACCGTCGGAGTCACCTAGTGCAG”, the binding signal is 22300 fluorescence intensity (a.u.). With “ATCTCTTTTGCATTTGTTCGTCCCTTTCGTTTTCAACTTGCGGAGTCACCTAGTGCAG”, the binding signal was 9290 fluorescence intensity (a.u.). For “TTGGGTTGGGTTGGTGAGGTGGGGAGATGGTTTGGTGAGGCGGAGTCACCTAGTGCAG” the value was 17300 fluorescence intensity (a.u.); for “TTTCTTTTGCATTTTCCCTGTTCCATATCGTTTTTTTCTCCGGAGTCACCTAGTGCAG”, 8560 fluorescence intensity (a.u.); for “GCGGCGAAGCAGGGAGGAGGGAGGAGGAGGGGCGGCGGTGCGGAGTCACCTAGTGCAG”, 12100 fluorescence intensity (a.u.). Regarding “TTGTTACTACATTTCCTGTACTATTTTACTGTCTGATTTACGGAGTCACCTAGTGCAG”, the binding signal is 8460 fluorescence intensity (a.u.). For “TGGGGATGGAGCTTGCCTGGGTGGTGGTGAGGGCGCAGTTCGGAGTCACCTAGTGCAG” the value was 8680 fluorescence intensity (a.u.).
